# Bioassay records from PubChem BioAssay.
# Only some compounds are listed: those with a hit (about 4.7% of all), similar ones and a draw of the others.
# CCHF vOTU inh – blocks the CCHF virus ovarian tumor domain protease. CCHFV vOTU protease, Pep-AMC fluorescence. inhibition, % at 11.5 µM. actives 0.55% (n = 370,000). AID 651958; note: 0% = vehicle wells with enzyme and 100% = no enzyme wells
# 3CLpro inhibitor – SARS-CoV 3CLpro protease inhibition; inhibition, % at 6 µM; actives 0.14% (n = 290,000); recombinant SARS-CoV 3CLpro, quenched FRET peptide cleavage; P0C6X7; in the data active = inhibition above about 12%
# FBA Mtb inh – inhibitors of M. tuberculosis fructose-bisphosphate aldolase; inhibition, % at 1 µM; actives 2.3% (n = 360,000); purified M. tuberculosis FBA, fluorescence read-out; P9WQA3; in the data active = inhibition above about 27%;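 note: 0% = vehicle and 100% = reference inhibitor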
# GDH-TPI counter – inhibits GDH-TPI coupling enzymes, artifact for Mtb FBA screen; GDH-TPI coupled enzyme counterscreen, NADH absorbance; inhibition, % at 4.8 µM; actives 1.2% (n = 360,000); AID 588335;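 note: 0% = DMSO wells and 100% = wells lacking the enzyme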
# RecA splice inh – inhibitors of M. tuberculosis RecA intein splicing; cell-free RecA intein splicing, fluorescence; inhibition, % (concentration not given with the values); actives 0.75% (n = 290,000); AID 2221; in the data active = inhibition above about 30%;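 note: 0% = vehicle wells and 100% = reference inhibitor control wells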
# Target sequence (P9WHJ3 whole entry, looked up, canonical isoform): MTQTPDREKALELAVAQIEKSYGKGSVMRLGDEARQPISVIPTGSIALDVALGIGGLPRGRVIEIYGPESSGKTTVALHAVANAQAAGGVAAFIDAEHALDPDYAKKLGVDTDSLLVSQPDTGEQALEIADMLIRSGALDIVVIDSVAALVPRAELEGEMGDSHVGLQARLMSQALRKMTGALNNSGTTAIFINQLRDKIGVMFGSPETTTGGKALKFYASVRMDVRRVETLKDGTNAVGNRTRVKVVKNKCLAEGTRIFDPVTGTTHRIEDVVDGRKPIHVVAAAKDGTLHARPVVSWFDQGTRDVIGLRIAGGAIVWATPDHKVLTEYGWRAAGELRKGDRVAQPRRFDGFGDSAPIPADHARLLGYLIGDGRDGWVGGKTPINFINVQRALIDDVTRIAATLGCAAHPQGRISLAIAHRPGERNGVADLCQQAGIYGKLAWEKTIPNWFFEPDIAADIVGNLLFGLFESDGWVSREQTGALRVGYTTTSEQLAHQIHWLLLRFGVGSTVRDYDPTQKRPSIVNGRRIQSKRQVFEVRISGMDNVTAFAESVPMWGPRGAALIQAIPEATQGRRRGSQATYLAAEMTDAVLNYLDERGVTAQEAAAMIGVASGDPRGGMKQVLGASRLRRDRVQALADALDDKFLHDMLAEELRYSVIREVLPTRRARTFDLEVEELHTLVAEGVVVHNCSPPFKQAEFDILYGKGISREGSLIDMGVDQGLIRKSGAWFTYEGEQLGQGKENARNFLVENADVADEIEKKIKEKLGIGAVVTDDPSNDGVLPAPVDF
# DUSP3 inh – blocks human VHR1 dual specificity phosphatase. actives 0.52% (n = 290,000). inhibition, % at 13.3 µM. recombinant VHR phosphatase, pNPP absorbance; in the data active = inhibition above about 50%
# GFP chromophore – counter-screen: blocks GFP chromophore formation; actives 83% (n = 2,100); cell-free GFP chromophore formation, fluorescence; shares compounds with RecA splice inh; EC50, µM; call rule not given here
# * hit, by the source's call; . = no result shown. Cut-off read from the data, not from the text of the source, unless noted: active = inhibition above about 30%; inactive = the rest.
SMILES,CCHF vOTU inh,3CLpro inhibitor,FBA Mtb inh,GDH-TPI counter,RecA splice inh,DUSP3 inh,GFP chromophore
CCOC(=O)c1nnc(-c2ccccc2)nc1Sc1c(Cl)cccc1Cl,-9.3,1.1,3.1,4.3,54.2*,26.4,37.6*
O=C(Cc1cc(=O)[nH][nH]1)N/N=C/C(Cl)=C/c1ccccc1,-6.0,-0.7,-1.2,7.4,81.3*,16.4,5.98*
Clc1cccc(Cl)c1/C=N/Nc1c(Cl)cncc1Cl,-5.2,5.3,-0.4,4.0,2.9,22.4,.
CC(C)CC1C(C#N)=C(N)Oc2n[nH]c(-c3ccccc3)c21 (stereo unspecified),-1.7,-4.2,-5.4,3.5,82.5*,0.0,12.8*
Cc1ccc2[nH]c3c(=O)n(CCN4CCNCC4)cnc3c2c1,-6.6,-4.8,12.2,-5.0,-0.6,-7.3,.
O=C(CCl)c1ccc2c(c1)CCN2C(=O)C1CCCCC1,-8.4,1.9,6.9,4.9,80.2*,8.5,>38
Cc1sc2ncnc(SCC(=O)N3c4ccccc4Sc4ccc(Cl)cc43)c2c1C,6.8,-0.9,2.8,4.9,1.0,-5.6,.
COC(=O)c1cc2c(c3c4ccccc4n(S(=O)(=O)c4ccc(OC)cc4)c13)C(=O)N(Cc1ccco1)C2,4.5,.,.,.,.,.,.
Cc1cc2c(c(=O)o1)[C@@]1(C(=O)N(C)c3cccc(Br)c31)C1=C(CCCC1=O)O2,-1.2,.,.,.,.,.,.
Cc1ccc(C(C[N+](=O)[O-])c2c(C)[nH]n(-c3ccccc3)c2=O)cc1 (stereo unspecified),23.2,-7.5,1.1,24.7,92.7*,-5.3,7.29*
S=C1CC2CCCC(C2)N1 (stereo unspecified),-2.4,.,-2.8,8.7,.,.,.
CCN(CC)CCN1C(=O)c2cccc3cc(N)cc(c23)C1=O,23.5,0.7,1.5,15.5,45.6*,37.7,0.424*
Cc1[nH]n(-c2ccccc2)c(=O)c1C(C[N+](=O)[O-])c1ccc(F)cc1 (stereo unspecified),-4.5,0.4,-0.5,-2.3,76.4*,-5.4,22.4*
COc1ccc(C(=O)OCC(=O)N(Cc2ccccc2)Cc2ccccc2)c(O)c1,0.2,.,-2.8,8.8,.,.,.
Cc1cc(C)cc(Oc2coc3cc(OC(=O)c4cccs4)ccc3c2=O)c1,-2.2,-6.1,7.3,1.2,33.6*,16.3,>38
Nc1ccc(-n2c(N)c(C(=O)NCc3ccc4c(c3)OCO4)c3nc4ccccc4nc32)cc1,11.6,5.0,6.6,22.4,1.5,.,.
COc1ccc(CN2C[C@@H](CO)O[C@@H](n3cnc4c(NC5CC5)ncnc43)C2)cc1,11.8,.,8.0,6.7,.,.,.
CCOC(=O)c1c(NC(=O)CSc2nnc(-c3c[nH]c4ccccc34)n2CCOC)sc2c1CCCC2,10.6,-5.3,0.5,13.9,31.7*,7.6,>38
COc1cc(OC)cc(C(=O)N/N=C(\C)CC(=O)Nc2ccccn2)c1,-2.5,2.1,5.3,3.4,56.0*,11.8,23.9*
Cc1cc(=O)oc2cc(OCC(=O)OCC(=O)Nc3ccccc3C(C)C)ccc12,-26.6,6.2,25.5,10.0,0.1,2.6,.
COc1cc(C2C(C#N)=C(N)OC3=C2C(=O)CCC3)ccc1OC(=O)N1CCOCC1 (stereo unspecified),9.1,4.5,-1.7,-2.1,0.2,5.6,.
CN1/C(=C/C(=O)c2nc(S(C)(=O)=O)ncc2Cl)C(C)(C)c2ccccc21,.,2.6,-9.3,9.2,77.1*,7.6,6.26*
CC(C)(C)NS(=O)(=O)c1ccc2c(c1)oc(=O)c1cc(S(=O)(=O)NC(C)(C)C)ccc12,-6.0,-0.9,-0.7,5.2,1.0,-20.6,.
CCOC(=O)c1ccc(NC(=O)Cn2ncc(Cl)c(Cl)c2=O)cc1,-1.6,0.2,0.9,6.8,62.1*,2.6,12.9*
CS(=O)(=O)c1ncc(Cl)c(C(=O)Nc2ccc(OC(F)F)cc2)n1,.,2.3,-6.1,-0.8,78.9*,17.8,11.5*
CCOc1ccc(N2C(=O)/C(=C\c3ccc(OC)c(O)c3)S(=O)(=O)C2c2cccc([N+](=O)[O-])c2)cc1 (stereo unspecified),-5.4,2.4,-1.5,6.6,81.7*,18.4,14.3*
COc1ccccc1Cc1c(-c2cccc(Cl)c2)nc2c3ccccc3ccn12,7.0,.,.,.,.,.,.
O=C(c1ccc(N2CCN(C(=O)c3ccccc3Br)CC2)cc1)c1cccc(F)c1,14.0,-3.0,2.9,17.9,13.2,5.4,.
CC1CCCCC1NC(=O)COC(=O)c1ccc2ncsc2c1 (stereo unspecified),-4.5,.,-2.7,-2.8,.,.,.
COc1cccc(N(C(=O)CCl)C(C(=O)NCCc2ccccc2)c2cccs2)c1 (stereo unspecified),-11.9,1.3,0.8,0.0,73.4*,12.4,3.27*
